Test results published in PubChem BioAssay AID1159580 (chemical genetic matrix, 2015).
In all, about 5,500 compounds went through this assay and about 2,000 (36%) were called active. Not shown: some 18% with an inconclusive outcome. Cut-off read from the data, not from the text of the source: active = normalized growth mostly below about 0.91 (no sharp cut-off); inconclusive = no clear call, values can overlap the other calls; inactive = mostly above about 0.92. This is one part of the list.

Test: chemical genetic growth profiling, strain panel (AID 1159580);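 note: tested at 20 µM; growth read once vehicle control cultures reached saturation at 30 °C; 1 = growth at the plate median or of vehicle wells; lower values mean less growth of the strain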
Details: S. cerevisiae deletion strains, growth OD

Measured: normalized growth

Cn1c([N+](=O)[O-])cnc1COC(N)=O
inactive: locus YAL013W, strain DEP1, active compounds read low 1.01 | locus YAL021C, strain ccr4, active compounds read low 1.01 | locus YAL026C, strain drs2, active compounds read low 1.02 | locus YAL030W, strain snc1, active compounds read low 1 | locus YBL061C, strain skt5, active compounds read low 1.01 | locus YBR009C, strain hhf1, active compounds read low 0.978 | locus YBR021W, strain FUR4, active compounds read low 1.02 | locus YBR023C, strain chs3, active compounds read low 1.01 | locus YBR171W, strain sec66, active compounds read low 1.01 | locus YBR229C, strain ROT2, active compounds read low 1.01 | locus YBR231C, strain swc5, active compounds read low 0.992 | locus YBR279W, strain paf1, active compounds read low 1 | locus YCL011C, strain gbp2, active compounds read low 1.01 | locus YCL016C, strain dcc1, active compounds read low 1.01 | locus YCL029C, strain bik1, active compounds read low 0.993 | locus YCL069W, strain vba3, active compounds read low 0.987 | locus YCR088W, strain abp1, active compounds read low 1.01 | locus YDL005C, strain med2, active compounds read low 1.01 | locus YDL035C, strain GPR1, active compounds read low 1.02 | locus YDL040C, strain nat1, active compounds read low 0.997 | locus YDL074C, strain BRE1, active compounds read low 1.02 | locus YDL101C, strain DUN1, active compounds read low 1.02 | locus YDL134C, strain PPH21, active compounds read low 1 | locus YDL185W, strain tfp1, active compounds read low 0.978 | locus YDL192W, strain arf1, active compounds read low 0.984 | locus YDR001C, strain nth1, active compounds read low 1 | locus YDR069C, strain doa4, active compounds read low 0.984 | locus YDR101C, strain arx1, active compounds read low 0.986 | locus YDR137W, strain rgp1, active compounds read low 1.04 | locus YDR150W, strain NUM1, active compounds read low 1 | locus YDR159W, strain sac3, active compounds read low 0.983 | locus YDR162C, strain NBP2, active compounds read low 1.01 | locus YDR195W, strain ref2 1.01 | locus YDR297W, strain sur2, active compounds read low 1.02 | locus YDR318W, strain mcm21, active compounds read low 0.985 | locus YDR334W, strain swr1, active compounds read low 1 | locus YDR335W, strain msn5, active compounds read low 1.01 | locus YDR388W, active compounds read low 0.992 | locus YDR392W, strain spt3, active compounds read low 1.04 | locus YDR502C, strain sam2, active compounds read low 0.989 | locus YEL003W, strain gim4, active compounds read low 0.999 | locus YEL037C, strain rad23, active compounds read low 0.998 | locus YEL061C, strain CIN8 (second series), active compounds read low 1 | locus YEL061C, strain CIN8, active compounds read low 1.01 | locus YER015W, strain faa2, active compounds read low 1.01 | locus YER016W, strain bim1, active compounds read low 1.02 | locus YER110C, active compounds read low 0.988 | locus YER111C, strain swi4, active compounds read low 0.998 | locus YER155C, strain BEM2 (second series), active compounds read low 1.02 | locus YER155C, strain BEM2, active compounds read low 1 | locus YER167W, strain BCK2, active compounds read low 1.01 | locus YFR010W, strain ubp6, active compounds read low 0.983 | locus YGL078C, strain dbp3, active compounds read low 0.987 | locus YGL086W, strain mad1, active compounds read low 0.998 | locus YGL167C, strain pmr1, active compounds read low 1 | locus YGL173C, strain kem1, active compounds read low 1 | locus YGL227W, strain vid30, active compounds read low 1.01 | locus YGL240W, strain doc1, active compounds read low 1 | locus YGL248W, strain PDE1, active compounds read low 1.01 | locus YGL253W, strain hxk2, active compounds read low 1.01 | locus YGR078C, strain PAC10, active compounds read low 1.01 | locus YGR135W, strain pre9, active compounds read low 0.983 | locus YGR252W, strain gcn5, active compounds read low 0.981 | locus YHR013C, strain ard1, active compounds read low 1.04 | locus YHR027C, strain rpn1, active compounds read low 1.02 | locus YHR030C, strain SLT2, active compounds read low 1.01 | locus YHR079C, strain IRE1 (second series), active compounds read low 0.991 | locus YHR079C, strain IRE1, active compounds read low 1 | locus YHR094C, strain hxt1, active compounds read low 0.986 | locus YHR129C, strain ARP1, active compounds read low 1 | locus YHR142W, strain chs7, active compounds read low 1.01 | locus YHR200W, strain rpn10, active compounds read low 0.986 | locus YIL066C, strain RNR3, active compounds read low 1.02 | locus YIL073C, strain SPO22, active compounds read low 1.03 | locus YIL125W, strain kgd1, active compounds read low 0.987 | locus YIR030C, strain dcg1, active compounds read low 0.994 | locus YJL092W, strain hpr5, active compounds read low 1.01 | locus YJL095W, strain BCK1 (second series), active compounds read low 1.01 | locus YJL095W, strain BCK1, active compounds read low 1.02 | locus YJL115W, strain asf1, active compounds read low 0.999 | locus YJL129C, strain trk1, active compounds read low 1.02 | locus YJL134W, strain LCB3, active compounds read low 1 | locus YJL154C, strain vps35, active compounds read low 1.01 | locus YJL164C, strain tpk1, active compounds read low 0.993 | locus YJL166W, strain qcr8, active compounds read low 0.988 | locus YJL168C, strain set2, active compounds read low 0.986 | locus YJL187C, strain SWE1 (second series), active compounds read low 1.02 | locus YJR043C, strain POL32, active compounds read low 1.02 | locus YJR066W, strain TOR1, active compounds read low 0.954
